For 13 compounds, growth results are on record in PubChem BioAssay (NCI).

Compounds without any hit were thinned out: in the full panel of roughly 83,000, 20% have a hit.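 For each line, cells grew in 96-well plates with the test compound present at a single concentration for 48 hours.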 Values without a mark were called inactive. Calls of active or inactive are those of the source. How the source made its calls: active means growth percent below 10; inactive means the rest.

Some test systems named below: SR leukemia; RPMI-8226 leukemia; OVCAR-8 ovarian; OVCAR-5 ovarian; OVCAR-4 ovarian; SK-OV-3 ovarian; IGROV1 ovarian; OVCAR-3 ovarian; HS 578T breast; NCI/ADR-RES ovarian.
Common to all, as to experiment: NCI-60 one-dose screen, 48 h (100 = growth as untreated, 0 = no growth, -100 = all killed)
Conditions in all cases: 10 µM unless noted

Turning to `COc1cc(/C=C2\CN(S(=O)(=O)c3ccc(C)cc3)C/C(=C\c3cc(CN4CCOCC4)c(O)c(OC)c3)C2=O)cc(CN2CCOCC2)c1O`, the growth is 4.35% (active) in the experiment with SR leukemia; -24.8% (active) in the experiment on RPMI-8226 leukemia; 2.94% (active) in the experiment on OVCAR-8 ovarian; -26% (active) with OVCAR-5 ovarian; 24.8% in the experiment on OVCAR-4 ovarian; 42.6% in the experiment on SK-OV-3 ovarian. Moreover, the growth was -17% (active) in the experiment on IGROV1 ovarian, -17.3% (active) with OVCAR-3 ovarian, 27.3% in the experiment on HS 578T breast and 5.42% (active) in the experiment with NCI/ADR-RES ovarian.

Take `C[C@H](C(=O)N[C@@H](Cc1ccc(-c2ccccc2)cc1)C(=O)NC1CC(C)(C)NC(C)(C)C1)c1ccc(-c2ccccc2)c(F)c1`: the growth in the experiment with SR leukemia is -27.5% (active); in the experiment with RPMI-8226 leukemia, -43.6% (active); in the experiment with OVCAR-8 ovarian, -49.9% (active); in the experiment on OVCAR-5 ovarian it was -48.9% (active); with OVCAR-4 ovarian, -27.4% (active); in the experiment on SK-OV-3 ovarian it was -17.1% (active). Moreover, the growth in the experiment on IGROV1 ovarian is -36.8% (active); in the experiment on OVCAR-3 ovarian it was -92.1% (active); in the experiment with HS 578T breast, -31.6% (active); in the experiment on NCI/ADR-RES ovarian, 60.4%.

For `CC(=O)c1ccc(NS(=O)(=O)c2ccc([N+](=O)[O-])cc2)cc1`, the growth is 83.8% with SR leukemia; 101% in the experiment on RPMI-8226 leukemia; 106% in the experiment with OVCAR-8 ovarian; 98.2% in the experiment with OVCAR-5 ovarian; 112% in the experiment with OVCAR-4 ovarian; 95.7% in the experiment with SK-OV-3 ovarian. Further, the growth was 107% in the experiment on IGROV1 ovarian, 108% in the experiment on OVCAR-3 ovarian, 115% in the experiment on HS 578T breast and 109% in the experiment on NCI/ADR-RES ovarian.

Turning to `CCN(CC)CCSc1ncnc2c1cnn2-c1ccc(S(N)(=O)=O)cc1`, the growth with SR leukemia was 57%; with RPMI-8226 leukemia, 98.2%; with OVCAR-8 ovarian it was 83.5%; in the experiment on OVCAR-5 ovarian it was 112%; in the experiment with OVCAR-4 ovarian, 106%; in the experiment on SK-OV-3 ovarian, 108%. Also, the growth was 96.5% in the experiment on IGROV1 ovarian, 84.4% with OVCAR-3 ovarian, 103% in the experiment on HS 578T breast and 85.2% in the experiment with NCI/ADR-RES ovarian.

`Cc1[nH]c(=O)[nH]c(=O)c1CCSSCCc1c(C)[nH]c(=O)[nH]c1=O`: the growth with SR leukemia is 79.6%; with RPMI-8226 leukemia, 104%; in the experiment on OVCAR-8 ovarian it was 107%; with OVCAR-5 ovarian, 110%; with OVCAR-4 ovarian it was 117%; with SK-OV-3 ovarian, 103%. For the same compound, the growth is 99.8% in the experiment with IGROV1 ovarian, 117% in the experiment with OVCAR-3 ovarian, 142% with HS 578T breast and 104% in the experiment with NCI/ADR-RES ovarian.

On to `[N-]=[N+]=NCc1ncc(-c2ccc(C(F)(F)F)cc2)c(NC2CCCCCC2)n1`, for which the growth with SR leukemia was 5.36% [50 µM] (active); in the experiment on RPMI-8226 leukemia it was 53.3% [50 µM]; with OVCAR-8 ovarian, 70.8% [50 µM]; in the experiment on OVCAR-5 ovarian, 90.7% [50 µM]; in the experiment on OVCAR-4 ovarian, 88.3% [50 µM]; in the experiment on SK-OV-3 ovarian, 90.1% [50 µM]. Further, the growth was 75.9% [50 µM] in the experiment with IGROV1 ovarian, 61.4% [50 µM] in the experiment with OVCAR-3 ovarian, 83.1% [50 µM] with HS 578T breast and 88.4% [50 µM] in the experiment with NCI/ADR-RES ovarian.

For the compound `COc1ccc(-n2cnc3cc(C(=O)N4CCCCC4)ccc32)cc1`, the growth is 94.9% in the experiment on SR leukemia; 101% in the experiment on RPMI-8226 leukemia; 100% in the experiment on OVCAR-8 ovarian; 93.1% with OVCAR-5 ovarian; 100% in the experiment with OVCAR-4 ovarian; 99.5% in the experiment with SK-OV-3 ovarian. Besides, the growth in the experiment with IGROV1 ovarian is 112%; with OVCAR-3 ovarian it was 108%; in the experiment with HS 578T breast it was 100%; in the experiment on NCI/ADR-RES ovarian, 107%.

`Cc1ccccc1NC(=O)N/C(N)=N/c1nc2ccccc2s1`: the growth in the experiment on SR leukemia is 8.11% (active); with RPMI-8226 leukemia, 16.3%; with OVCAR-8 ovarian it was 19.7%; with OVCAR-5 ovarian, 35.5%; in the experiment with OVCAR-4 ovarian, 65%; with SK-OV-3 ovarian, 65%. The growth is 14.7% in the experiment with IGROV1 ovarian, 1.83% (active) in the experiment on OVCAR-3 ovarian, 42.1% in the experiment with HS 578T breast and 8.91% (active) in the experiment on NCI/ADR-RES ovarian.

For `C/C(=C\CCc1ccoc1)CC/C=C(\C)CCCC1COC(=O)C1` (stereo not given), the growth in the experiment with SR leukemia was 100%; with RPMI-8226 leukemia it was 97.1%; in the experiment on OVCAR-8 ovarian, 95.6%; in the experiment on OVCAR-5 ovarian, 101%; with OVCAR-4 ovarian it was 87.6%; in the experiment with SK-OV-3 ovarian, 101%. In addition, the growth in the experiment on IGROV1 ovarian was 96.1%; in the experiment with OVCAR-3 ovarian, 105%; in the experiment on HS 578T breast, 97.5%; in the experiment with NCI/ADR-RES ovarian, 101%.

As to `CNNc1ncnc2c1cnn2-c1ccc(S(N)(=O)=O)cc1`, the growth in the experiment with SR leukemia is 65.6%; with RPMI-8226 leukemia it was 94%; in the experiment on OVCAR-8 ovarian, 81.8%; with OVCAR-5 ovarian, 99.8%; in the experiment on OVCAR-4 ovarian it was 106%; in the experiment with SK-OV-3 ovarian it was 115%. The growth with IGROV1 ovarian was 104%; in the experiment on OVCAR-3 ovarian it was 87.7%; with HS 578T breast it was 104%; in the experiment with NCI/ADR-RES ovarian, 87%.

For the compound `O=C1c2cccc3c([N+](=O)[O-])ccc(c23)C(=O)N1CCCCl`, the growth is -6.13% [100 µM] (active) with SR leukemia; -11.6% [100 µM] (active) in the experiment with RPMI-8226 leukemia; -64.2% [100 µM] (active) in the experiment on OVCAR-8 ovarian; -92.5% [100 µM] (active) with OVCAR-5 ovarian; -97% [100 µM] (active) in the experiment on OVCAR-4 ovarian; -99.6% [100 µM] (active) in the experiment with SK-OV-3 ovarian. Besides, the growth in the experiment with IGROV1 ovarian was -57.7% [100 µM] (active); with OVCAR-3 ovarian, -87.1% [100 µM] (active); with HS 578T breast it was 23.3% [100 µM]; in the experiment with NCI/ADR-RES ovarian, -37.9% [100 µM] (active).

Regarding `FCc1ncc(-c2ccc(C(F)(F)F)cc2)c(NC2CCCCCC2)n1`, the growth is -18% [100 µM] (active) with SR leukemia; 4.24% [100 µM] (active) in the experiment on RPMI-8226 leukemia; 15.8% [100 µM] with OVCAR-8 ovarian; 32.7% [100 µM] with OVCAR-5 ovarian; 27.2% [100 µM] in the experiment with OVCAR-4 ovarian; 46.1% [100 µM] with SK-OV-3 ovarian. Moreover, the growth with IGROV1 ovarian was 27.2% [100 µM]; with OVCAR-3 ovarian, -85% [100 µM] (active); in the experiment on HS 578T breast it was 41.4% [100 µM]; in the experiment with NCI/ADR-RES ovarian, 18.4% [100 µM].

Consider `N#Cc1ccc(-c2csc(Nc3ccc4nc5n(c(=O)c4c3)CCC5)n2)cc1`, for which the growth in the experiment on SR leukemia is 93.6%; in the experiment with RPMI-8226 leukemia it was 109%; in the experiment with OVCAR-8 ovarian, 106%; with OVCAR-5 ovarian, 103%; in the experiment on OVCAR-4 ovarian, 109%; with SK-OV-3 ovarian it was 176%. Further, the growth is 107% with IGROV1 ovarian, 116% with OVCAR-3 ovarian, 115% with HS 578T breast and 105% in the experiment on NCI/ADR-RES ovarian.
